Like-named read-outs stand apart in the source and are kept apart here. The campaign covered roughly 13,000 compounds. About 3,200 (25%) showed an effect of 50% or more. The list shows a part of the results.
System: P. falciparum stage V gametocytes
Design: BacTiter-Glo ATP luminescence viability of purified stage V gametocytes in 384-well plates, per cent inhibition versus DMSO
Conditions: 48 h, 5 µM, inhibitor

SMILES | % Inhibition [%] | % Inhibition (% Inhibition) [%]
Cn1cnc(CCNC(=O)c2cccc(-c3ccc(-c4nc5cc(F)ccc5[nH]4)cc3)c2)c1 [TCMDC-132492] | 7.487 | 
COc1ccc(C=NNc2nc(-c3ccccc3)cc(=O)[nH]2)cc1OC [TCMDC-124217] | 8.014 | 
CC[C@H](N=C(Nc1ccc(-c2ccccc2)cc1)Nc1ccc(C#N)cc1O)c1ccccc1 [TCMDC-140209] | -62.75 | 
CCNc1cc(C(=O)N[C@@H](Cc2ccccc2)[C@H](O)CNC2(CC)CC2)cc(N2CCCCS2(=O)=O)c1 [TCMDC-135176] | 3.927 | 
COc1ccc(CCn2c(C3CCCCC3)nc3oc4ccccc4c(=O)c3c2=O)cc1 [TCMDC-125003] | 26.12 | 
COc1cccc(NC(=O)Nc2cc(C)nc3ccccc23)c1 [TCMDC-138950] | -4.503 | 
Cc1ccc(C)c(C=CC(=O)NC2CCC(CN3CCC(c4c[nH]c5ccccc45)CC3)CC2)c1 (centres unmarked) [TCMDC-139916] |  | -2.713
COc1ccc(C2CC(=O)C3=C(C2)NC(C)=C(C(=O)OC2CCCC2)C3c2cccc(O)c2)cc1OC (centres unmarked) [TCMDC-125638] | 22.13 | 
COc1cc(C)c(NC(=O)c2cccc3c(=O)c(C)c(-c4ccccc4)oc23)cc1OC [TCMDC-125261] | -26.52 | 
O=C(/C=C/c1ccc(Cl)c(Cl)c1)N1CCCC(CCCN2CCC(c3c[nH]c4ccccc34)CC2)C1 (centres unmarked) [TCMDC-139505] | 18.14 | 
O=C(Nc1ccccc1)Nc1cccc(-c2ccc(-c3nc4ccc(C(F)(F)F)cc4[nH]3)cc2)c1 [TCMDC-133151] | -20.54 | 
CCCc1cnc2nc(N)nc(N)c2c1C [TCMDC-138066] | 12.33 | 
Cc1nnc2c(NC(=O)NC3CCCC3)cc3cc(-c4ccc(CN(C)C)cc4)ccc3n12 [TCMDC-136487] | 88.82 | 
O=C(Nc1ccccc1C(F)(F)F)Nc1nn(Cc2c(F)cccc2Cl)cc1Br [TCMDC-124365] | -20.4 | 
Cc1ccc(/C=C/C(=O)NC2CCC(CN3CCC(c4c[nH]c5ccccc45)CC3)CC2)cc1 (centres unmarked) [TCMDC-139717] |  | 80.48
CCCCCC(C)N=C(Nc1ccc(C#N)cc1O)Nc1ccccc1Br (centres unmarked) [TCMDC-140129] | -25.57 | 
O=C(n1c(-c2cc3ccccc3n2C(=O)C(F)(F)F)cc2ccccc21)C(F)(F)F [TCMDC-131570] | 0.2533 | 
CCN(CC)CC(O)CNc1c2ccc([N+](=O)[O-])cc2nc2cc(OC)c(OC)cc12.Cl (centres unmarked) [TCMDC-138079] | 90.61 | 
N#CC(NC(=O)C=Cc1ccccc1)c1ccccc1 (centres unmarked) [TCMDC-131635] | -0.4742 | 
O=C(/C=C/c1ccc(Cl)c(Cl)c1)NCCCCCN1CCC(C(=O)Nc2ccc3c(c2)OCO3)CC1 [TCMDC-136127] | -2.985 | 
COc1ccc(OC)c(C(O)CNC(C)C)c1 (stereo not drawn) [TCMDC-124281] | 22.77 | 

SMILES | % Inhibition [%] | % Inhibition (% Inhibition) [%]
COc1cccc(NC(=O)c2ccc(NCCCN3CCC(C)CC3)c([N+](=O)[O-])c2)c1 [TCMDC-125690] | 0.09701 | 
O=C(/C=C/c1ccc(Cl)c(Cl)c1)NCCCCCN1CCC(NC(=O)Nc2ccc(F)cc2F)CC1 [TCMDC-135712] | 11.66 | 
COc1cc(NC(=O)c2c(-c3c(Cl)cccc3Cl)noc2C)c(OC)cc1Cl [TCMDC-125477] | -41.77 | 
CC(C)c1ccc(NC(=O)c2ccc(CN3CCCN(Cc4cccc(O)c4)CC3)cc2)cc1 [TCMDC-136419] | -24.98 | 
Cc1ccc(C)c(C=CC(=O)NC2CCC(CN3CCC(c4c[nH]c5ccccc45)CC3)CC2)c1 (centres unmarked) [TCMDC-139904] |  | 66.94
Cc1ccc(/C=C/C(=O)NC2CCC(CN3CCC(c4c[nH]c5ccccc45)CC3)CC2)cc1C (centres unmarked) [TCMDC-139760] |  | 36.59
COc1cccc(C=CC(=O)N(CCN)Cc2ccccc2)c1 [TCMDC-137725] | -7.766 | 
O=[N+]([O-])c1nc(Br)n(Cc2ccc(Cl)cc2)n1 [TCMDC-125048] | 51.98 | 
Cc1ccc(/C=C/C(=O)NC2CCC(CN3CCC(c4c[nH]c5ccccc45)CC3)CC2)cc1 (centres unmarked) [TCMDC-139702] |  | 110
CSCCC(C(=O)O)N1C(=O)c2ccccc2C1=O (centres unmarked) [TCMDC-125514] | -25.71 | 
CCN1CCN(c2cc(C)c3cc(NC(=O)c4ccc(OC)c([N+](=O)[O-])c4)ccc3n2)CC1 [TCMDC-123599] | 3.112 | 
CCCOc1ccc(C=C(CC(=O)O)c2nc3ccccc3s2)cc1OCC [TCMDC-125020] | 4.95 | 
CC(C)N1CCN(C(=O)c2ccc(CN(C)CCCN3CCN(c4cccc(Cl)c4Cl)CC3)s2)CC1 [TCMDC-136526] | 84.79 | 
COc1cccc(NC(=O)N2CCOC(CCN3CCC4(CCc5ccccc54)CC3)(c3ccc(Cl)c(Cl)c3)C2)c1 (centres unmarked) [TCMDC-135330] | -52.33 | 
CCOc1cc(C(=O)NCCN(CC)c2cccc(C)c2)ccc1-c1nc2ccc(Cl)cc2[nH]1 [TCMDC-140916] | -6.076 | 
O=C(Nc1ccnc(-c2cccnc2)n1)c1cc(C(F)(F)F)cc(C(F)(F)F)c1 [TCMDC-124516] | 40.18 | 
CCN(CC)C(=O)C1CCCN(C(=O)Nc2cc(C(F)(F)F)cc(C(F)(F)F)c2)C1 (centres unmarked) [TCMDC-124042] | -75.6 | 
CN1CCC(N2CCN(Cc3ccc(-c4ccc(-c5nc6ccc(F)cc6[nH]5)s4)cc3)CC2)CC1 [TCMDC-133859] | 93.67 | 
CC[C@H](C)CNC(=O)c1ccc(-c2cccc(CN3CCC(N4CCCC4)CC3)c2)nc1 [TCMDC-134222] | 28.35 | 
O=C(NCc1ccccc1)c1ncn(CCCN2CCC(N3CCCC3)CC2)c1-c1ccc(Cl)c(Cl)c1 [TCMDC-135228] | 91.41 | 

— article PMC4552634, “A New Set of Chemical Starting Points with Plasmodium falciparum Transmission-Blocking Potential for Antimalarial Drug Discovery” (PLoS ONE, 2015)
